Test systems include HCT-15 colon; HT29 colon; SNB-75 CNS; SNB-19 CNS; U251 CNS; PC-3 prostate; SK-MEL-5 melanoma; UACC-62 melanoma; LOX IMVI melanoma; SK-MEL-28 melanoma; SK-MEL-2 melanoma; EKVX NSCLC; SN12C renal; UO-31 renal; TK-10 renal; ACHN renal; CAKI-1 renal; CCRF-CEM leukemia; MOLT-4 leukemia; A498 renal.
What all share (experiment): NCI-60 one-dose screen, 48 h (100 = growth as untreated, 0 = no growth, -100 = all killed)
Common to all, as to conditions: 10 µM unless noted

Compounds without any hit were thinned out: in the full panel of roughly 83,000, 20% have a hit.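 Percent growth is the endpoint: 0 to 100 indicates growth inhibition (40 means 60% inhibition), 0 means no net growth, and negative values indicate cell death.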 Unmarked numbers belong to inactive results. Calls of active or inactive are those of the source. How the source made its calls: active means growth percent below 10; inactive means the rest.

On to `CCCCSC1=C(Cl)CN(c2ccc(Cl)cc2)C1=O`, for which the growth is 96.1% in the assay on HCT-15 colon; 105% with HT29 colon; 104% in the assay with SNB-75 CNS; 93.3% with SNB-19 CNS; 93.6% with U251 CNS; 98.4% with PC-3 prostate. Besides, the growth with SK-MEL-5 melanoma is 98.3%; with UACC-62 melanoma, 93.4%; in the assay on LOX IMVI melanoma, 62.4%; in the assay with SK-MEL-28 melanoma, 102%; in the assay with SK-MEL-2 melanoma, 103%; in the assay with EKVX NSCLC it was 101%. Besides, the growth with SN12C renal was 104%; in the assay on UO-31 renal it was 91.1%; with TK-10 renal, 140%; in the assay with ACHN renal it was 104%; in the assay on CAKI-1 renal it was 93.9%; in the assay on CCRF-CEM leukemia, 89.9%. Moreover, the growth in the assay with MOLT-4 leukemia is 86.2%.
In the case of `COc1ccc([C@H]2C(=O)N(c3cc(OC)c(OC)c(OC)c3)[C@@H]2c2ccc(OC)c(O)c2)cc1`, the growth was 9.51% (active) with HCT-15 colon; -3.08% (active) with HT29 colon; 40.2% in the assay with SNB-75 CNS; 28.3% with SNB-19 CNS; 15.7% in the assay with U251 CNS; 20.9% in the assay with PC-3 prostate. Moreover, the growth in the assay on SK-MEL-5 melanoma was -23% (active); with UACC-62 melanoma it was 33.1%; in the assay on LOX IMVI melanoma it was 13.1%; with SK-MEL-28 melanoma, 63.7%; in the assay with SK-MEL-2 melanoma, 9.11% (active); in the assay with EKVX NSCLC, 46.1%. The growth with SN12C renal was 30.4%; in the assay with UO-31 renal, 26.9%; with TK-10 renal it was 110%; in the assay on ACHN renal it was 28.4%; with CAKI-1 renal it was 24.5%; in the assay on CCRF-CEM leukemia, 18.9%. For the same molecule, the growth in the assay with MOLT-4 leukemia was 13.4%.
With `COc1cc2c3c(cc4c5c(ccc4c3c1OC)OCO5)N(CCN(C)C)C2=O`, the growth was -6.74% (active) in the assay with HCT-15 colon; -9.31% (active) with HT29 colon; -75.5% (active) in the assay with SNB-75 CNS; 1.56% (active) in the assay on SNB-19 CNS; -2.59% (active) in the assay with U251 CNS; 6.59% (active) in the assay on PC-3 prostate. Further, the growth was -90.1% (active) in the assay with SK-MEL-5 melanoma; -64% (active) with UACC-62 melanoma; -82.6% (active) in the assay on LOX IMVI melanoma; -86.6% (active) in the assay on SK-MEL-28 melanoma; -44.5% (active) with SK-MEL-2 melanoma; -22% (active) with EKVX NSCLC. For the same molecule, the growth with SN12C renal is -5.44% (active); in the assay with UO-31 renal it was -53.9% (active); in the assay with ACHN renal, -51.4% (active); with CAKI-1 renal, -26.6% (active); with A498 renal, -77.6% (active); in the assay on CCRF-CEM leukemia, 1.57% (active). Further, in the assay on MOLT-4 leukemia, the growth is 3.85% (active).
Take `N#C/C(=N\Nc1ccc(F)cc1)C(=O)Nc1cc(-c2ccccc2)nn1-c1ccccc1`: the growth was 8.61% (active) in the assay with HCT-15 colon; 8.84% (active) in the assay on HT29 colon; -5.46% (active) in the assay on SNB-75 CNS; 5.24% (active) in the assay with SNB-19 CNS; 8.65% (active) in the assay on U251 CNS; 7.13% (active) in the assay with PC-3 prostate. The growth with SK-MEL-5 melanoma is -51.4% (active); in the assay with UACC-62 melanoma, 4.43% (active); in the assay with LOX IMVI melanoma it was 12.5%; in the assay on SK-MEL-28 melanoma, 22.1%; in the assay on SK-MEL-2 melanoma, 4.66% (active); in the assay with EKVX NSCLC, 5.52% (active). The growth in the assay with SN12C renal was 1.17% (active); with UO-31 renal, 3.54% (active); in the assay on ACHN renal, 1.44% (active); with CAKI-1 renal it was 2.61% (active); with A498 renal, -4.27% (active); in the assay on CCRF-CEM leukemia it was 15.7%. Further, the growth with MOLT-4 leukemia is 21.9%.
As for `O=C(CSc1nnc(-c2ccc(Cl)cc2)n1-c1ccccc1)Nc1ccccc1Cl`, the growth was 76.8% with HCT-15 colon; 67.5% in the assay on HT29 colon; 65.8% with SNB-75 CNS; 82.4% in the assay with SNB-19 CNS; 61.6% in the assay on U251 CNS; 77.8% in the assay with PC-3 prostate. In addition, the growth was 95.4% with SK-MEL-5 melanoma; 95.7% with UACC-62 melanoma; 15% with LOX IMVI melanoma; 95.5% in the assay on SK-MEL-2 melanoma; 69.7% in the assay on EKVX NSCLC; 29.4% in the assay on SN12C renal. Further, the growth in the assay with UO-31 renal is 34.2%; in the assay on TK-10 renal, 85.1%; in the assay on ACHN renal, 21.7%; in the assay on CAKI-1 renal, 74.6%; in the assay with A498 renal, 104%; in the assay on CCRF-CEM leukemia it was 76.7%. Also, the growth with MOLT-4 leukemia was 85.3%.
On to `O=S1SC(c2ccccc2)=NN1c1cc(F)cc(F)c1` (configuration not stated), for which the growth in the assay on HCT-15 colon was 28.7%; with HT29 colon, 98.9%; with SNB-75 CNS, 74.9%; in the assay with SNB-19 CNS it was 49.8%; in the assay with U251 CNS, 20.3%; in the assay with PC-3 prostate it was 13.3%. The growth in the assay with SK-MEL-5 melanoma was 50.4%; in the assay on UACC-62 melanoma, 29.1%; with LOX IMVI melanoma, 38.1%; with SK-MEL-2 melanoma, 68.1%; in the assay with EKVX NSCLC, 38%; in the assay with SN12C renal, 33.1%. Moreover, the growth with UO-31 renal is 22.7%; in the assay with TK-10 renal, 85.8%; in the assay on ACHN renal, 51.5%; in the assay on CAKI-1 renal, 52.4%; in the assay with A498 renal it was 12.7%; in the assay on CCRF-CEM leukemia, 18.8%. For the same molecule, the growth with MOLT-4 leukemia is 17.5%.
In the case of `Cc1cccc(N2CCN(C3=C(Cl)C(=O)c4ncccc4C3=O)CC2)c1`, the growth was 24.8% with HCT-15 colon; 104% in the assay with HT29 colon; 84.3% in the assay on SNB-75 CNS; 79.5% with SNB-19 CNS; 85.2% with U251 CNS; 72.9% in the assay with PC-3 prostate. Moreover, the growth with SK-MEL-5 melanoma is 95.2%; with UACC-62 melanoma it was 74.3%; in the assay with LOX IMVI melanoma, 24.2%; with SK-MEL-2 melanoma, 99.9%; with EKVX NSCLC, 104%; in the assay on SN12C renal, 75.1%. Besides, the growth in the assay with UO-31 renal was 18.3%; in the assay with TK-10 renal, 117%; with ACHN renal, -32.9% (active); in the assay with CAKI-1 renal, 52%; in the assay on A498 renal, 103%; in the assay on CCRF-CEM leukemia, 4.71% (active). The growth in the assay on MOLT-4 leukemia is 9.85% (active).
As to `O=C1[C@@H]2Cc3c([nH]c4ccccc34)[C@H](c3ccc(Cl)cc3)N2C(=O)CN1C1CCN(Cc2ccccc2)CC1`, the growth is 35% in the assay with HCT-15 colon; 25% with HT29 colon; 43.8% in the assay with SNB-75 CNS; 66% in the assay on SNB-19 CNS; 56.5% in the assay on U251 CNS; 38.8% in the assay with PC-3 prostate. The growth in the assay on SK-MEL-5 melanoma was 62.3%; in the assay on UACC-62 melanoma, 75.4%; in the assay on LOX IMVI melanoma, 20.7%; with SK-MEL-2 melanoma, 82.3%; in the assay on EKVX NSCLC, 47.1%; in the assay with SN12C renal, 46.4%. Also, the growth with UO-31 renal was 26.3%; with TK-10 renal, 81%; with ACHN renal it was 49.4%; in the assay on CAKI-1 renal it was 27.3%; in the assay with A498 renal, 57.5%; with CCRF-CEM leukemia, 36.7%. Also, the growth with MOLT-4 leukemia was 27%.

The values are drawn from PubChem BioAssay (NCI).
